# Measured values reported in PubChem BioAssay (NCI).
# About 83,000 compounds went through this panel and 20% of them were active in at least one assay; those are over-represented in the sample as a whole.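 Growth was measured after 48 h exposure to one concentration of compound in 96-well plates. Values under 10 count as active.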 A number with no mark means an inactive call. Activity calls are given as the source filed them.
# System: IGROV1 ovarian
# Assay: NCI-60 one-dose screen, 48 h (100 = growth as untreated, 0 = no growth, -100 = all killed)
# Conditions: 10 µM unless noted
# Procedure: Growth inhibition of the IGROV1 human tumor cell line is measured as a screen for anti-cancer activity. Cells are grown in 96 well plates and exposed to the test compound for 48 hours. Compounds are tested at a single concentration, which is 10^-5 M for most compounds. The reported endpoint is percent growth (GI% or GIPRCNT), where numbers from 0 - 100% represent growth inhibition, and numbers from -100% - 0 represent cell death. For example, a value of 40 represents 60% growth inhibition. A value of 0 means no net growth occurred over the course of the experiment. A value of -40 indicates 40% of cells at the beginning of the experiment died by the end of the experiment. A value of -100 means all cells are dead at the end of the experiment.
# NCI-60 Human Tumor Cell Lines Screen was performed using the standard one-dose NCI protocol, which is described in more detail at https://dtp.cancer.gov/discovery_development/nci-60/default.htm.
# Compounds with GIPRCNT values below 10 were considered active. Activity score was based on GIPRCNT using the following formula: […]
# Score is 0 for GIPRCNT values of 100 or above, 50 for GIPRCNT values of 0, and 100 for GIPRCNT values of -100.
row,SMILES,growth
1,COc1cc(/C=C\C(C)=N\Nc2ccccc2)ccc1O,96%
2,CCOC(=O)C1C(=O)NC(C(=O)OCC)(C(=O)OCC)C1CC (stereo not given),124%
3,Cc1ccc(C2=Nc3c(ccc4c(C)c(C)c(=O)oc34)OC2)cc1,98.5%
4,COC(=O)[C@H](Cc1cn(C)cn1)NC(=O)[C@H](C)NC(=O)Nc1cc(C(F)(F)F)cc(C(F)(F)F)c1,-54% [100 µM] (active)
5,O=C1/C(=C/c2ccccc2O)C(=S)SN1Cc1ccco1,93.4%
6,C[C@H]1c2cccc(O)c2C(O)=C2C(=O)[C@]3(O)C(O)=C(C(N)=O)C(=O)[C@@H](N(C)C)[C@@H]3[C@@H](O)[C@@H]21,21.4%
7,O=C1NC(=O)/C(=C\c2ccco2)S1,114%
8,N#Cc1ncc(-c2ccc(C(F)(F)F)cc2)c(NC2CCCCCC2)n1,32.5%
9,CCCCCCCCCCOC(C)=O,96.2%
10,Cc1cc2c(cc1C)[n+](Cc1ccc3ccccc3c1)cn2Cc1ccc2ccccc2c1,-84.9% (active)
11,CC1=C([Se]CC(OC(=O)[C@@H](CSSC(C)(C)C)NC(=O)C(C)(C)C)C(=O)NCCCCCC(=O)OCc2ccccc2)C(=O)c2ccccc2C1=O (stereo not given in full),-60.9% (active)
12,Cc1n(Cc2ccc3ccccc3c2)cc[n+]1Cc1ccc2ccccc2c1,-38.1% (active)
13,COc1ccccc1-n1c(-c2ccc(O)cc2C)cn2c3c(=O)[nH]c(=O)n(C)c3nc12,21.9%
14,CCSc1nc(-c2ccco2)n2nc(-c3ccco3)cc2n1,82.9%
15,Nc1nc(Nc2ccccc2SSc2ccccc2Nc2nc(N)nc(C(Cl)(Cl)Cl)n2)nc(C(Cl)(Cl)Cl)n1,37%
16,Cn1c(=O)c2[nH]c(=S)n(Cc3ccccc3)c2n(C)c1=O,108%
17,COc1ccc2c(c1)c(CC(=O)[Se]C)c(C)n2C(=O)c1ccc(Cl)cc1,-3.14% (active)
18,O=C(Nc1ccccc1)c1cc(-n2cnc([N+](=O)[O-])c2)cc(-n2cnc([N+](=O)[O-])c2)n1,126%
19,COP(=O)(OC)C(c1ccc(O)cc1)(c1ccc(O)cc1)c1ccc(O)cc1,11.3%
20,Cc1cc(C)cc(S(=O)(=O)n2ccc(-c3ccc4c(c3)CCC(C)(C)O4)n2)c1,105%

row,SMILES,growth
1,Cc1sc2nc(NCCc3cccs3)[nH]c(=O)c2c1C,101%
2,N#Cc1ccc(-c2csc(Nc3ccc4nc5n(c(=O)c4c3)CCC5)n2)cc1,107%
3,COc1cc(/C=C/c2cc(/C=C/c3ccc(O)c(OC)c3)n(C(=O)c3ccc(Cl)cc3)n2)ccc1O,34%
4,O=CN1N=C(c2ccc(Nc3ccnc4cc(Cl)ccc34)cc2)CC1c1ccc(Cl)cc1 (stereo not given),27.3%
5,OCc1n(Cc2ccc3ccccc3c2)cc[n+]1Cc1ccc2ccccc2c1,21.9%
6,N#Cc1ccccc1C#Cc1ccccc1C#Cc1ccc(OCCCCCCOc2ccc(C#Cc3ccccc3C#Cc3ccccc3C#N)cc2)cc1,-19% (active)
7,COC(=O)C1=CCC(n2cnc3c(N)ncnc32)O1 (stereo not given),109%
8,CC1CN(CC(O)c2ccc(Br)cc2)CCO1 (stereo not given),109%
9,CC(C)N(Cc1ccccc1)c1c(S)ssc1=S,-39.4% (active)
10,CN1C(=O)C(C2=NN(C=O)C(c3ccc(F)cc3)C2)C(=O)N(C)C1=O (stereo not given),104%
11,COc1ccc(CC(=O)Nc2nn3c(-c4cc(C(F)(F)F)cc(C(F)(F)F)c4)nnc3s2)cc1,59.9%
12,COc1cnc2c(c1)C(=O)c1c-2n(CCCN2CCC(O)CC2)c(=O)c2cc(F)ccc12,1.69% (active)
13,COc1ccc(OC)c(CCn2cncc2-c2c[nH]c3cc(Br)ccc23)c1,47.9%
14,c1ccc(-c2n(Cc3ccc4ccccc4c3)cc[n+]2Cc2ccc3ccccc3c2)cc1,-67.8% (active)
15,CC(C)OP(=O)(OC(C)C)c1ncc(-c2ccc(C(F)(F)F)cc2)c(NC2CCCCCC2)n1,-11.2% [33.3 µM] (active)
16,COc1ccc(CCN2C(=O)CCC3=C2CCCC3=O)cc1OC,108%
17,O=C1OC(Oc2ccccc2)(c2ccccc2)c2ccccc21 (stereo not given),107%
18,CCN1CC2=C(Nc3nc(SC)[nH]c(=O)c3C2c2cc(OC)c(OC)c(OC)c2)/C(=C/c2cc(OC)c(OC)c(OC)c2)C1 (stereo not given),120%
19,O=C(Nc1nc2c(C(F)(F)F)cccc2s1)c1cc(Cl)ccc1O,24.2%
20,CCOc1cc(/C=C/C(=O)CC(=O)/C=C/c2ccc(OC(=O)CNc3nc4ccc(OC)cc4s3)c(OCC)c2)ccc1OC(=O)CNc1nc2ccc(OC)cc2s1,-26.5% (active)
